Screens: PubChem BioAssay, National Center for Advancing Translational Sciences (NCATS)
ERG-DNA inh: qHTS for Small Molecule Inhibitors of the ERG Ets/DNA interaction. Transcriptional regulator ERG (Homo sapiens), P11308. fluorescence polarization, His-ERG Ets domain / labelled DNA. Potency, µM (titrated, usually from 76.9 µM), for inactives: at the highest dose FP activity, negative = inhibition, most hits filed as inhibitors. actives 0.028% (n = 370,000); active = well fitted inhibition curve with a large enough effect in the polarisation, with a control signal flat; inconclusive = small, poorly fitted or top-dose-only effect, or effect the other way, or a change in a side signal; inactive = no such curve, though single readings can be large or run the other way; the % refers to the polarisation;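 also: polarization taken with two DNA probes labelled with fluorescein and Texas red; % of control where 0% means no effect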
Target sequence (P11308 whole entry, looked up, the tested form may be a part): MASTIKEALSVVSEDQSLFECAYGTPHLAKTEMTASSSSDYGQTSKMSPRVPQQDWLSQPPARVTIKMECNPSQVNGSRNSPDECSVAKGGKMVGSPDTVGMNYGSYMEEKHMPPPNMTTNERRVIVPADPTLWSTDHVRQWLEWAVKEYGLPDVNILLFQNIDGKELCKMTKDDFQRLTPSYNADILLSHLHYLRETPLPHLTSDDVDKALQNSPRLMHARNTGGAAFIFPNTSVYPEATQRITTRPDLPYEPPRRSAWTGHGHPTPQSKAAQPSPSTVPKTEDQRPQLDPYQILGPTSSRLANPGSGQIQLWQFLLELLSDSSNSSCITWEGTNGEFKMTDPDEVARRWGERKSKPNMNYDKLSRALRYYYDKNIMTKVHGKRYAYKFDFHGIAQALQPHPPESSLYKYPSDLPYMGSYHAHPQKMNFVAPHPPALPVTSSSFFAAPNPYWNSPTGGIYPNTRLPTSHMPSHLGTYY
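His-tagged ERG Ets domain (1 uM in the protein solution; 300mM KCl, 50mM Tris-HCl, 1mM EDTA, 1mM DTT, pH 7.5) received compound, then a probe mix of 5 nM fluorescein-DNA and 100nM Texas-615-DNA. Fluorescence polarization was read for both dyes.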
Mito fusion act: qHTS Assay for Small Molecule Inhibitors of Mitochondrial Division or Activators of Mitochondrial Fusion; S. cerevisiae fusion-defective mutant growth rescue, CellTiterGlo 48 h; AID 485298, 2010; Potency, µM (highest dose often 46.1 µM), for the others: top-dose growth rescue (activation), usual class: activators; actives 0.23% (n = 320,000); also: % of control where 0% means no effect; nearly all actives have a fitted effect of over 45% in size
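Read-out: ATP-based luminescence (CellTiterGlo, 10 min ambient) reporting growth of fusion-defective ts yeast after 48 hours at 37C on glycerol/ethanol YPEG medium in the presence of compound.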
TDP-43 yeast inh: qHTS of TDP-43 Inhibitors; Potency, µM (series often up to 46.1 µM), inactives show top-dose growth rescue (activation), most hits filed as activators; TDP-43 expressing yeast growth rescue, BacTiter-Glo, 24 h; AID 652104, 2013; actives 1.8% (n = 410,000); also: % of control where 0% means no effect; nearly all actives have a fitted effect of over 50% in size
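In this qHTS, compounds that restore growth of yeast expressing TDP-43 appear as activators. Cells (OD600=0.02, galactose medium, raffinose-pregrown) are incubated with compound 24 hr at 30 deg C and growth is quantified by BacTiter-Glo.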
aSyn rescue: qHTS of alpha-syn Inhibitors; Potency, µM (doses to about 46.1 µM), inactives show top-dose growth rescue (activation), most hits filed as activators; AID 652106, 2013; Yeast expressing alpha-synuclein, growth rescue, BacTiter-Glo, 24 h; actives 0.14% (n = 370,000); also: % of control where 0% means no effect; nearly all actives have a fitted effect of over 65% in size
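Galactose-induced alpha-syn yeast (OD600=0.02, raffinose-pregrown) + pinned cpd, 24 hr, 30 deg C; growth by BacTiter-Glo luminescence. Growth restoration scores as activation.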
FUS yeast rescue: qHTS for Suppressors of FUS Proteinopathy: Primary screen using FUS-linked yeast assay; Potency, µM (highest dose often 76.6 µM), actives largely listed as activators; S. cerevisiae FUS-expressing, growth rescue, OD600, 24 h; actives 0.24% (n = 390,000);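 also: plate controls were DMSO vehicle for no effect and reference control for full effect; nearly all actives have a fitted effect of over 55% in size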
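Galactose (2%) drives FUS expression in yeast precultured in raffinose; seeding density OD 0.005. Test compounds incubated 24hr at 30C and 99% humidity before absorbance at 600 nm was measured.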
Abeta yeast res: qHTS for compounds that reverse cellular toxicity of Amyloid beta (A-beta) peptide in yeast: Primary Screen. yeast expressing A-beta42, growth rescue, OD600, 48 h; response scale: 0% DMSO, 100% iron-clioquinol control. Potency, µM (highest dose often 46.1 µM), hits mostly activators. actives 0.063% (n = 410,000). AID 1347071, 2019; also: nearly all actives have a fitted effect of over 55% in size
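Yeast growth medium received pinned compounds, then yeast cells expressing toxic A-beta were added; plates incubated at 30 C for 48 hr. Growth read as absorbance at 600 nm, normalized to DMSO and equimolar FeCl3 plus clioquinol controls.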
Starred values were filed as active, the others as inactive; i = inactive; ? = inconclusive; nt = no result given. A selection: hits, their analogues and other compounds. The true share with any hit is near 2.2%. Unless noted, calls follow the shape of the dose curve; as a rule, active = well fitted curve in the direction sought with a large enough effect; inconclusive = small, poorly fitted or top-dose-only effect, or another doubt; inactive = no such curve, though single readings can be large; an effect the other way counts as inactive or inconclusive. Potency is read from the fitted curve at half-maximal effect.

SMILES	ERG-DNA inh	Mito fusion act	TDP-43 yeast inh	aSyn rescue	FUS yeast rescue	Abeta yeast res
CC(C)(N[C@@H](Cc1c[nH]c2ccccc12)C(=O)NCC(c1ccccc1)c1ccccc1)C(=O)NC1CCCCC1	nt	nt	nt	nt	14µM*	nt
O=C(Nc1ccccc1N1CCCC1)c1ccc2c(c1)OCO2	0%	11%	?	0%	i	i
CCOc1ccccc1N1CCN(C(=O)c2ccc(-c3ccc(OC(C)=O)cc3)cc2)CC1	2%	?	20µM*	1%	?	i
CCOC(=O)Cn1c2ccc(C)cc2c2nc(C)sc21	6%	4%	16µM*	-8%	i	i
COc1ccc(N2CCN(S(=O)(=O)c3ccc(Br)s3)CC2)cc1	-5%	4.5µM*	-5%	nt	i	i
Cc1ccc2c(c1)C1CS(=O)(=O)N(CC(C)C)CN1C2 (configuration not stated)	nt	nt	nt	nt	i	nt
CC(C)Oc1ccc(C(=O)O)cc1	-5%	-4%	13µM*	1%	i	i
CCOC(=O)CSc1nnc(CNc2ccc(Cl)cc2)n1-c1ccccc1	nt	4%	?	27%	i	i
Cc1ccccc1CS(=O)(=O)c1nnc([C@H](CC(C)C)NC(=O)OC(C)(C)C)o1	-2%	-25%	-63%	-29%	i	i
C[n+]1ccc(CO)cc1	nt	nt	nt	5%	nt	nt
CCOC(=O)c1ccc(NC(=O)COc2cccc3c(=O)n(C)ccc23)cc1	9%	nt	?	nt	i	i
CCc1c(C(=O)C(C)O)c2n3c1CCC[C@@H]3CC2 (some centres not stated)	nt	nt	nt	nt	i	nt
Nc1cc2c(cc1[N+](=O)[O-])-c1ccccc1C2=NO	nt	nt	3.5µM*	9%	nt	i
Cc1ccc(C(=O)c2cn(Cc3ccc(F)cc3)c3nc(C)ccc3c2=O)cc1	4%	nt	?	nt	i	i
Brc1ccc(CSc2nnc(Cc3c[nH]c4ccccc34)o2)cc1	0%	10%	8.9µM*	0%	nt	i
C[C@@H](N)C(=O)Nc1ccc(Cl)cc1C(=O)c1ccc[nH]1	nt	nt	nt	nt	i	nt
CC(C)CCNc1nc(Nc2ccccc2)c2cnn(C)c2n1	2%	nt	18µM*	nt	?	i
S=C(Nc1ccccc1Br)OCCN1CCCC12CCC(c1ccccc1)CC2 (configuration not stated)	nt	nt	nt	nt	i	nt
CCOC(=O)N1CCN(C(=O)c2nn(C)c3c2CSc2ccccc2-3)CC1	-6%	3%	35µM*	2%	i	i
CCCC(c1nnnn1C(C)(C)C)N1CCN(Cc2ccccc2OC)CC1 (configuration not stated)	2%	19%	-17%	-2%	i	i
CCc1ccc(N2C=C(C(=O)OC)C(c3ccc(OC)cc3)C(C#N)=C2N)cc1 (configuration not stated)	nt	nt	?	25µM*	?	i
CCc1ccc(CCC(=O)Nc2ccc(Br)cc2)o1	2%	-4%	22µM*	-25%	i	i
CCOc1ccc(NC(=O)CN(C)Cc2cc(=O)n3c(-c4ccccc4)csc3n2)cc1OCC	-2%	-6%	0%	-3%	18µM*	i
Cc1cccc2sc(N(Cc3cccnc3)C(=O)c3cccs3)nc12	-6%	nt	32µM*	nt	i	i
Cc1ccc2[nH]c(CSc3nnc(NC(=O)COc4ccccc4F)s3)cc(=O)c2c1	0%	nt	0%	nt	i	i
SMILES	ERG-DNA inh	Mito fusion act	TDP-43 yeast inh	aSyn rescue	FUS yeast rescue	Abeta yeast res
COc1ccccc1-c1cc(C(F)(F)F)nc(N2CCOCC2)n1	1%	2%	22µM*	-27%	i	i
COCCn1c(C)cc(O)c(C(c2ccccc2)N2CCN(c3ccccc3F)CC2)c1=O (configuration not stated)	1%	nt	-13%	nt	i	i
Cc1ccc(-c2ccc(/C=N/NC(N)=S)o2)cc1	-2%	-2%	?	-20%	i	?
CC(=O)N(C)c1ccc(C=C2C=Cc3ccccc32)cc1	nt	nt	14µM*	5%	nt	i
COc1ccccc1-c1sc2cc3c(cc2c1C#CCO)OCO3	-2%	?	22µM*	0%	?	i
COc1ccc(-c2cc(C(=O)NN=Cc3ccc(O)c(OC)c3)[nH]n2)cc1	nt	nt	nt	nt	i	nt
Cc1cccc(C(=O)NC(=S)NNC(=O)c2ccc(Cl)cc2)c1	1%	-13%	?	?	nt	3.2µM*
COc1ccc2c(c1)CC[C@@H]1[C@@H]2CC[C@]2(C)[C@@H](C(=O)O)C[C@@H]12	-2%	?	20µM*	-17%	i	i
O=C(CCl)N1N=C(c2ccco2)CC1c1cccs1 (configuration not stated)	27%	-9%	?	-11%	nt	i
Cc1ccc2c(c1)N(Cc1ccccc1)C(=O)C(C)O2 (configuration not stated)	nt	nt	?	13%	i	i
Cc1ccc(-c2nnc3n2N=C(c2ccc(-c4ccccc4)cc2)CS3)cc1	nt	nt	nt	nt	i	nt
O=S(=O)(c1ccccc1)N1CCN(c2ncccn2)CC1	-3%	-1%	0%	4%	i	i
COc1ccc(/C=N/Nc2nc(N3CCCCC3)nc(N3CCCCC3)n2)cc1[N+](=O)[O-]	1%	8%	-4%	-2%	?	i
CCOC(=O)c1cc(C)n(Cc2cccc(OC)c2OC)c1C	-14%	-2%	20µM*	-15%	i	i
O=C(Cc1ccccc1)Nc1cccc(N2C(=O)C=CC2=O)c1	-7%	-2%	6.3µM*	2%	nt	i
COc1ccc(NC(=O)C2CCN(S(=O)(=O)c3cn(C)cn3)CC2)cc1Cl	17%	nt	22%	nt	i	i
CCCN(C(=O)COC(=O)c1nc2nccc(C)n2n1)C1CCS(=O)(=O)C1 (configuration not stated)	-8%	nt	2%	-4%	i	i
